# Measured values taken from PubChem BioAssay AID720549 (National Center for Advancing Translational Sciences (NCATS), 2013).
# “And” between values parts separate entries of the source, which are not always exact repeats. Identical values can stand only once. Inconclusive results are not listed. Entries that show only a call come without a potency. Where a structure was tested more than once in an assay, its records may differ in their call. The source made the active and inactive calls. The call rests on the fitted dose curve; in most records, active means well fitted inhibition curve with a large enough effect; inconclusive means small, poorly fitted or top-dose-only effect; inactive means flat fitted curve, though single readings scatter.
# Target: RecQ-like DNA helicase BLM (Homo sapiens) (UniProt P54132)
# Sequence (P54132 whole entry, looked up): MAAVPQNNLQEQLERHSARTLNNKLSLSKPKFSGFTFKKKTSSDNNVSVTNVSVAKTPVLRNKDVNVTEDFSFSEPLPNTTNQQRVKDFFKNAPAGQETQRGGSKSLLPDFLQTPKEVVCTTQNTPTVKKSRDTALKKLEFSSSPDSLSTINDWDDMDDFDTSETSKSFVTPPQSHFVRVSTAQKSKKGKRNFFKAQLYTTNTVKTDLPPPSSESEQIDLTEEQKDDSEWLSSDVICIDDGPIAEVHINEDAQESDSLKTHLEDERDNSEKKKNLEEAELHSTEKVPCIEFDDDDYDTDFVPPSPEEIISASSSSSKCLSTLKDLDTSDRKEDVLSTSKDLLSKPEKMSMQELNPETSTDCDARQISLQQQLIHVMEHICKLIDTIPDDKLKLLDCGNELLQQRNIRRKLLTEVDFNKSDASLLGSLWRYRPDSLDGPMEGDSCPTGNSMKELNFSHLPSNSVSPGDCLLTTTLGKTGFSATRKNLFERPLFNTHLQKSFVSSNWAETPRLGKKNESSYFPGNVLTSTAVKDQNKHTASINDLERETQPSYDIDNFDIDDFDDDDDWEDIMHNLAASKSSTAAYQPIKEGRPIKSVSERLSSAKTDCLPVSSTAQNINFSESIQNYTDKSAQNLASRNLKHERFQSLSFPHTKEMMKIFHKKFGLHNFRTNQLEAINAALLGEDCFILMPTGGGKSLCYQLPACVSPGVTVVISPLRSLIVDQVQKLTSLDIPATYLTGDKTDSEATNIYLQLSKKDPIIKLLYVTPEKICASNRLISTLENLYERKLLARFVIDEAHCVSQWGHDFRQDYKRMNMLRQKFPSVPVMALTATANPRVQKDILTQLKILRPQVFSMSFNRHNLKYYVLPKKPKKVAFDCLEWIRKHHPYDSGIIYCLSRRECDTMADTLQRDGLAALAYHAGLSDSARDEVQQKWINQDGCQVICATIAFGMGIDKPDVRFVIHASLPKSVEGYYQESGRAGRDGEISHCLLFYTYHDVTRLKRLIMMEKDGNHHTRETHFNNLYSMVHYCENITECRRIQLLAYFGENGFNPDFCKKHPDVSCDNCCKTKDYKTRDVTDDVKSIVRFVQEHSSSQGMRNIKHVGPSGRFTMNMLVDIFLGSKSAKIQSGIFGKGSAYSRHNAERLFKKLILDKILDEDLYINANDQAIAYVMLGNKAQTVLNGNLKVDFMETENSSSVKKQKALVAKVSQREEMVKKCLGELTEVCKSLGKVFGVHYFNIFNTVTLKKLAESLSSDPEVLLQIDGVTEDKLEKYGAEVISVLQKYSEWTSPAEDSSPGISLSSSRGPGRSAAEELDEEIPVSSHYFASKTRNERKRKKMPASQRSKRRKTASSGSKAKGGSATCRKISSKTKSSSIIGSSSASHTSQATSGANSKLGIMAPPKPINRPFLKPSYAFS
# Experiment: qHTS for Inhibitors of Bloom's syndrome helicase (BLM): Helicase ATPase Orthogonal Confirmatory Assay for SAR
# Conditions: purified BLM helicase ATPase activity assay; series mostly up to 57.1 µM
# Description: Human RecQ DNA helicases participate in maintenance of genome stability and DNA repair. While other types of helicases have been explored as targets for drug development, members of the RecQ family have remained less well characterized. Mutations of the Bloom helicase gene have been associated with the rare human genetic disease called Bloom syndrome. […] Moreover, identified inhibitors can be used in cells and animal models to examine the consequences of inhibition on the survival of cancer cells where it has been shown that BLM plays an important role.
# A fluorescence-based, biochemical assay in 1536 well format was developed to evaluate inhibition of BLM DNA unwinding activity. This assay was used to screen the MLPCN library. The resulting compounds were subjected to orthogonal and secondary biochemical assays to triage the initial hits, to classify compounds based on mode of action and to derive structure activity relationships (SARs) of candidate effectors. The data herein is the result of the Helicase ATPase orthogonal confirmatory assay. This luminescence assay employs a purified BLM enzyme and a single stranded BLM oligo substrate ([…]). For this assay increase in luminescence signal is greater than or equal to 700 RLU. Inhibition is the desired outcome for this assay.
# NIH Chemical Genomics Center [NCGC]
# NIH Molecular Libraries Probe Centers Network [MLPCN]
# Assay Submitter (PI): Opher Gileadi, Structural Genomics Consortium, University of Oxford, UK
# Three microliter of reaction buffer (25mM Tris-HCl pH 8.0, 50mM NaCl, 2mM MgCl2, 1mM DTT, and 0.01% Tween- 20, and 2nM BLM enzyme) was dispensed into a 1536-well assay plates (Greiner, solid white medium-binding) via Aurora Discovery BioRAPTR Flying Reagent Dispenser (FRD). Compounds (23nl each in columns 5-48) and control (23nl each in column 2 as dose-response) were transferred via a Kalypsys pintool equipped with a 1536-pin array. The plates were incubated for 15 min at room temperature followed by addition of 1 ul of substrates (200nM single-stranded oligonucleotide and 100uM ATP, final concentrations) to start the reaction. After 15 min., the reaction was terminated by the addition of 2.5ul of ADP-Glo Reagent I (Promega) to each well and incubation at room temperature for 30 min. Next, 5ul of ADP-Glo Reagent II (Promega) was added to each well. After 30 min at room temperature, the luminescence signal was detected using the ViewLux CCD imager. The data was normalized against no-inhibitor and no-enzyme controls and the resulting percent inhibition data were fitted to a sigmoidal dose response using a four-parameter Hill equation.
row,SMILES,Potency
1,O=C(Nc1cc(F)cc(F)c1)Nc1nnc(-c2ccncc2)s1,inactive
2,Cc1ccc(-c2nnc(NC(=O)Nc3ccc4ccccc4c3)s2)cc1,inactive
3,N#Cc1cc(NC(=O)Nc2nnc(-c3ccncc3)s2)ccc1-c1cn[nH]c1,1.02 µM (active) and 5.13 µM (active)
4,O=C(Nc1cccc(C(=O)O)c1)Nc1nnc(-c2ccncc2)s1,inactive
5,O=C(Nc1ccc(Cl)c(Cl)c1)Nc1nnc(-c2ccc(F)cc2)s1,inactive
6,O=C(Nc1ccc2sccc2c1)Nc1nnc(-c2cccnc2)s1,inactive
7,Cc1cc(NC(=O)Nc2nnc(-c3ccncc3)s2)ccc1C#N,1.29 µM (active)
8,Cc1cc(NC(=O)Nc2cccc(-c3ccncc3)n2)ccc1Br,inactive
9,O=C(Nc1ccc(Cl)c(Cl)c1)Nc1nnc(NC2CCNCC2)s1,inactive
10,CCOc1ccc(NC(=O)Nc2ccc(-c3nc4ccccc4[nH]3)cc2)cc1,inactive
11,Cc1cc(NC(=O)Nc2cccc(-c3ccncc3)n2)ccc1F,inactive
12,O=C(Nc1ccc(F)c(C(F)(F)F)c1)Nc1nnc(C2CCCCC2)s1,inactive
13,Nc1cc(NC(=O)Nc2nnc(-c3ccncc3)s2)ccc1Cl,20.4 µM (active)
14,O=C(Nc1ccc(N2CCOCC2)c(C(F)(F)F)c1)Nc1nnc(-c2ccncc2)s1,inactive
15,O=C(Nc1nnc(-c2ccncc2)s1)Nc1ccc(Cl)c2ccccc12,inactive
16,N/C(=N\c1nnc(-c2ccncc2)s1)Nc1ccc(F)c(C(F)(F)F)c1,inactive and 20.4 µM (active)
17,O=C(NCc1ccc(Cl)c(Cl)c1)Nc1nnc(-c2ccncc2)s1,inactive
18,COc1ccc(OC)c(-c2nnc(NC(=O)Nc3ccc4ccccc4c3)s2)c1,inactive
19,O=C(Nc1ccc(Br)cc1)Nc1nnc(-c2ccncc2)s1,8.13 µM (active)
20,O=C(Nc1cc(C(F)(F)F)cc(C(F)(F)F)c1)Nc1nnc(-c2ccncc2)s1,inactive

row,SMILES,Potency
1,S=C(Nc1ccc(Cl)c(Cl)c1)Nc1nnc(-c2ccncc2)o1,inactive
2,N#Cc1cccc(NC(=O)Nc2nnc(-c3ccncc3)s2)c1,2.29 µM (active)
3,O=C(Nc1nnc(-c2ccncc2)s1)Nc1cccc2ccccc12,5.61 µM (active)
4,O=C(Nc1ccc(Cl)c(Cl)c1)Nc1nnc(-c2ccncc2)s1,6.46 µM (active)
5,O=C(Nc1ccc2ccccc2c1)Nc1nnc(C2CCCCC2)s1,inactive
6,COc1ccc(NC(=O)Nc2ccc(-c3nc4ccccc4[nH]3)cc2)cc1OC,inactive
7,Cc1cc(NC(=O)Nc2nnc(C3CCCCC3)s2)ccc1Cl,inactive
8,Cc1cc(NC(=O)Nc2nnc(C3CCCCC3)s2)ccc1F,inactive
9,O=C(NCc1ccccc1)Nc1nnc(-c2ccncc2)s1,inactive
10,Cc1cc(NC(=O)Nc2nnc(C3CCCCC3)s2)ccc1Br,inactive
11,O=C(Nc1nnc(-c2ccncc2)s1)NC12CC3CC(CC(C3)C1)C2,inactive
12,CC(=O)c1cccc(NC(=O)Nc2nnc(-c3ccncc3)s2)c1,inactive
13,O=C(Nc1ccc(-c2nc3ccccc3[nH]2)cc1)Nc1ccc2c(c1)OCCO2,inactive
14,O=C(Nc1ccc2ccccc2c1)Nc1nnc(-c2ccc(O)cc2)s1,inactive
15,O=C(Nc1ccc(Cl)c(Cl)c1)Nc1ccnc(-c2ccncc2)n1,inactive
16,O=C(Nc1ccc(Cl)c(Cl)c1)Nc1nnc(Br)s1,inactive
17,O=C(Nc1ccc(-c2nc3ccccc3[nH]2)cc1)Nc1ccc2occc2c1,inactive
18,O=C(Nc1ccc2ccccc2c1)Nc1nnc(-c2ccc(Cl)cc2Cl)s1,inactive
19,O=C(Nc1ccc(F)c(C(F)(F)F)c1)Nc1nc(-c2ccncc2)cs1,inactive
20,O=c1c(Nc2ccc(Cl)c(Cl)c2)c(Nc2nnc(-c3ccncc3)s2)c1=O,6.46 µM (active)
